Screening data from PubChem BioAssay.
Hits are enriched below; roughly 9.2% of the tested compounds scored in any of these assays.
USP10 block: inhibitors of human USP10 deubiquitinase; purified USP10, Ub-rhodamine fluorescence, 60 min; Q14694; hit rate 1.1% among 47,000; inhibition, % at 20 µM
USP17 inh: blocks human USP17 ubiquitin-rhodamine cleavage | purified USP17, Ub-rhodamine cleavage fluorescence, 3 h | inhibition, % at 50 µM | hit rate 6.5% among 47,000 | AID 1645855
UCHL1 inh: inhibitors of human UCHL1 deubiquitinase; P09936; purified UCHL1, Ub-rhodamine cleavage fluorescence; inhibition, % at 20 µM; hit rate 0.2% among 47,000; AID 1645859
OTUD3 block: inhibitors of human OTUD3 deubiquitinase. Q5T2D3. purified OTUD3, Ub-rhodamine fluorescence, 2 h. inhibition, % at 25 µM. hit rate 0.7% among 47,000
USP7 block: blocks human USP7 ubiquitin-rhodamine cleavage | Q93009 | purified USP7, Ub-rhodamine cleavage fluorescence | inhibition, % at 20 µM | hit rate 0.3% among 47,000
USP8 inh: human USP8 deubiquitinase inhibition | P40818 | purified USP8, Ub-rhodamine cleavage fluorescence, 30 min | inhibition, % at 20 µM | hit rate 4.2% among 47,000 | AID 1645853
Target sequence (P40818 whole entry, looked up): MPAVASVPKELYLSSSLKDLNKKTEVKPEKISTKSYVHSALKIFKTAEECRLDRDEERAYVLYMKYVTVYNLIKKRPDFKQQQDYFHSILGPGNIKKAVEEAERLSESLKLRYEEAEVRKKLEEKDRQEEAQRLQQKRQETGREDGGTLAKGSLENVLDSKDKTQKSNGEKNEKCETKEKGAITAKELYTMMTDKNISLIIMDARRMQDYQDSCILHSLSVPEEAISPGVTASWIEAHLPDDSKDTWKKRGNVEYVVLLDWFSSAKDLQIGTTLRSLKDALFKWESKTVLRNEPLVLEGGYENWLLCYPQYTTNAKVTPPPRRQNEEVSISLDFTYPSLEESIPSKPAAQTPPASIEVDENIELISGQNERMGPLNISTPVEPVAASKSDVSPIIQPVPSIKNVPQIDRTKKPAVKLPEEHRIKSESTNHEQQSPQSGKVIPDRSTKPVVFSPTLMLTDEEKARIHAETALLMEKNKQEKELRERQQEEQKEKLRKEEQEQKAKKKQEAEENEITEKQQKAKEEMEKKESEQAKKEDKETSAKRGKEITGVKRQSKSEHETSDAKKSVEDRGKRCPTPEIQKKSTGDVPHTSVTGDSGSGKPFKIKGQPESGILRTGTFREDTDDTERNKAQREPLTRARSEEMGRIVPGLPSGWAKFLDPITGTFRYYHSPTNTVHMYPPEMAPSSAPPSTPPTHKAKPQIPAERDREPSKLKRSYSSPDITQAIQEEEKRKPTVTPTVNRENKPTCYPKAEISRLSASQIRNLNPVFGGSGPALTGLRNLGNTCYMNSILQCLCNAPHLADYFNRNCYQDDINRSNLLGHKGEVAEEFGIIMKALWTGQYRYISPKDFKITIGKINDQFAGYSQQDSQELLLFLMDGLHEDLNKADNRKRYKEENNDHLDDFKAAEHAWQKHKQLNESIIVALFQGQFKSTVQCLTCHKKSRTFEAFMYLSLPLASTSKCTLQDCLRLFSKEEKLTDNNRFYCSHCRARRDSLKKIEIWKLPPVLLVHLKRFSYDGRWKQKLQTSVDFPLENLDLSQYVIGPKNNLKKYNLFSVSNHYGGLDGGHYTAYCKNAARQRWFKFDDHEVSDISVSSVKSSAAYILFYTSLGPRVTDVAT
Of the large screens only hits and unclear results are named; the others gave an inactive call. No stated cut-off is given here; in the data, active means inhibition above about 30%; inactive means the rest.

O=c1c2[nH]c3ccc(F)cc3c2ncn1Cc1cccnc1	USP17 inh 41.4
Cc1ccccc1CNC(=O)Cn1c(=O)n(-c2ccccc2)c2ncccc21	USP17 inh 47
CC(/C=C/C(=O)NO[C@@H]1O[C@H](CO)[C@@H](O)[C@H](O)[C@H]1O)=C\C(C)C(=O)c1ccc(N(C)C)cc1 (some centres not stated)	USP17 inh 42.7
CC(OC(=O)c1ccc(N(C)C)cc1)C(=O)Nc1ccc2c(c1)OCCO2 (configuration not stated)	USP17 inh 40
COc1ccc(-c2cc(C(=O)N3CCN(c4ccc(N5CCOCC5)nn4)CC3)[nH]n2)cc1	USP17 inh 38
Cc1cccc2sc(NC(=O)c3nnn(-c4ccc(F)cc4)n3)nc12	USP17 inh 56
O=C(Nc1cccc(C(F)(F)F)c1)c1ccc(-c2nc(-c3ccc(Cl)cc3Cl)cs2)cc1	USP17 inh 32.1
c1ccc(CCNc2ncnc3c2sc2nc(N4CCOCC4)c4c(c23)CCC4)cc1	none
Cc1ccc(C(=O)O)cc1NC(=O)C(Sc1cccc(NC(=O)c2cccc(Cl)c2)c1)c1ccccc1 (configuration not stated)	USP10 block 34.1, USP17 inh 84.7, USP8 inh 39.6
Cc1ccccc1C(=O)NCc1csc(-c2ccccc2)n1	none
O=C(CSc1nc(-c2ccccc2)c2ccccc2n1)NCc1ccc2c(c1)OCO2	USP8 inh 55
Cc1ccc(NC(=O)CN2C(=O)CSCC2=O)cc1Cl	none
COc1ccc(N(C(=O)CCCC(=O)Nc2ccccn2)C(C(=O)NC2CCCCC2)c2ccc(Cl)cc2)cc1 (configuration not stated)	USP17 inh 33
CN1C[C@H]2CCN(C(=O)c3ccn[nH]3)CC[C@H]2S1(=O)=O	none
CCc1nc(-c2cccc(NC(=O)C3CC(=O)N(c4ccccc4)C3)c2)no1 (configuration not stated)	none
COc1cc(C2NC(=O)NC(C)=C2C(=O)OC2CCCC2)cc(OC)c1OC (configuration not stated)	none
COc1ccc(CC(=O)Nc2c(C)nc3sccn3c2=O)cc1	none
Cc1ccc(-c2nc(-c3ccc(=O)[nH]c3)no2)cc1F	none
Cc1ncccc1O[C@@H]1CC[C@@H]2CN(S(=O)(=O)c3cnc[nH]3)C[C@@H]21	none
COc1ccc(NC(=O)CN2C(=O)c3ccccc3Sc3ccc(C(=O)N4CCCC4)cc32)cc1OC	USP17 inh 55.0
Cc1cc(=O)n2c(n1)NC(N1CCOCC1)=NC2c1cccnc1 (configuration not stated)	none
Cn1c(=O)[nH]c(=O)c2c1nc(SCCCO)n2Cc1ccccc1Cl	none (no result: USP17 inh)
CC(=O)c1ccc(OCc2csc(-c3ccc(F)cc3)n2)cc1	USP17 inh 43.5
O=C(COc1cccc2ccc(N3CCC(Cc4ccccc4)CC3)nc12)Nc1cccc(Cl)c1	USP17 inh 39, USP8 inh 84
CCc1ccccc1N1CC(c2nnc(NC(C)=O)s2)CC1=O (configuration not stated)	none
O=C(c1cc(Cl)nc2ccccc12)N1CCc2ccccc2C1	USP8 inh 33.1
Cc1ccc(C)c(Nc2nc(NCc3ccccc3)c3ccccc3n2)c1	USP17 inh 51.5, OTUD3 block 32.9
CCCN1CCN(S(=O)(=O)c2ccc3c(c2)NC(=O)C(C)CS3)CC1 (configuration not stated)	none
CN(c1ccc(Oc2ccc(C(F)(F)F)cn2)cc1)S(=O)(=O)c1ccccc1	USP17 inh 38, USP8 inh 73
Cc1ccc(CNc2nc3c(-c4ccc(C)cc4)nnn3c3ccccc23)cc1	none
Cc1cc(-c2cnc(N(C)C)nc2-c2ccc(CNC(=O)Cc3ccc(F)cc3)cc2)on1	USP17 inh 64
OC(CN1CCN(c2ccc(F)cc2)CC1)c1ccc2c(c1)CCN2 (configuration not stated)	USP17 inh 58
Cc1ccc(-n2ccnc(NC(=O)c3ccccn3)c2=O)cc1C	none (no result: USP17 inh)
COc1ccc(NC(=O)c2sc3ncn(CC(=O)N4CCN(c5ccccn5)CC4)c(=O)c3c2C)cc1OC	none
CC(C(=O)NCCc1ccccc1)n1nc(-c2ccccc2)c2cc(Cl)ccc21 (configuration not stated)	USP17 inh 48, OTUD3 block 34, USP8 inh 31
COc1ccc(Cl)cc1NS(=O)(=O)c1ccc2c(c1)NC(=O)CC(C)S2 (configuration not stated)	none
CCOc1ccc(-c2nc3c(cnn3-c3ccccc3)c(=O)[nH]2)cc1	USP17 inh 37.2
CC(=O)c1ccccc1NC(=O)COc1ccc(-c2ccc(C#N)cc2)cc1	USP17 inh 78
Clc1cccc(C2(c3nc(C4CC4)no3)CCOCC2)c1	none
CCn1ccc(C(=O)N2CCN(c3nc4c(OC)ccc(C)c4s3)CC2)n1	none
Cc1cccc(C)c1NC(=O)C(c1ccc2c(c1)OCO2)N1CCOCC1 (configuration not stated)	none
c1ncn(CC2CN(Cc3csc(C4CCCC4)n3)CCO2)n1 (configuration not stated)	none
CCCn1c(-c2ccccc2)cn2c3c(=O)[nH]c(=O)n(C)c3nc12	none
CCN1CCC2(CN(CCOC)CC23CCN(C(=O)NCc2ccccc2)CC3)C1=O (configuration not stated)	none
Cc1ccccc1NC(=O)CN1C(=O)C2CCCN2C(=O)c2ccc(F)cc21 (configuration not stated)	none
Cc1ccc(-n2cc3c(N4CCCC(C(=O)NCC5CCCCC5)C4)ncnc3n2)cc1 (configuration not stated)	USP17 inh 60
Cc1cc(C)c(N(C)C(=O)[C@@H]2[C@H]3C[C@H]4[C@@H]2C(=O)O[C@H]4C3)c(C)c1	none
CN1CC2CN(Cc3ccc(Cl)cc3)CCN2Cc2ccccc21 (configuration not stated)	none
O=C(Nc1ccc2c(c1)OCCO2)c1cccc(N2C(=O)CCS2(=O)=O)c1	none
CCCCN(C)C(=O)c1sc2nc3n(c(=O)c2c1C)CCCCC3	none
C=C[C@]1(C)CC[C@]2(C)[C@@H](C1)[C@@H](O)C[C@H]1[C@]3(C)CCC[C@@]12OC3=O	USP10 block 38
Cc1cccc(C(=O)Nc2cccc(SC(C(=O)Nc3ccc(Cl)c(C(=O)O)c3)c3ccccc3)c2)c1 (configuration not stated)	USP10 block 69.2, USP17 inh 80.4, USP8 inh 43.9
COc1ccc(C(=O)Nc2cccc(N3CCCCC3=O)c2)cc1	none
CCN(c1ccc(NC(=O)CN2C(=O)NC3(CCCCC3)C2=O)cc1)C(C)C	none
COc1ccc(-c2ccc(C#N)c(SCc3cc4c(cc3Cl)OCO4)n2)cc1	USP17 inh 42.6
COc1ccc(S(=O)(=O)c2c[nH]c3ccc(C)cc3c2=O)cc1Cl	USP17 inh 37.2
Cc1c(NC(=O)Cc2cccs2)cccc1-n1cnnn1	USP8 inh 51
